Laboratory results from the supplement of paper PMC6805474.
Values without a mark were called inactive.

Assays:
[1] = system: Schistosoma mansoni schistosomula (NMRI); assay: phenotypic severity score (0-4); higher = more antischistosomal effect, active = 2 or more; settings: 10 µM
[2] = system: Schistosoma mansoni schistosomula (Liberian); assay: drug effect (1 - score/DMSO control score) (fraction); higher = more antischistosomal effect, active = 0.5 or more; extreme values may be limits of the assay; settings: 10 µM
Method in brief: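 Drug effect was calculated by comparing the mean score of the test wells with the mean score of the DMSO wells, and any negative value was set to zero. Duplicate wells of 50 Liberian-strain S. mansoni schistosomula, mechanically transformed from cercariae and pre-incubated at least 12 h, received 10 µM compound in Medium 199 with 5% FCS at 37 °C, 5% CO2, with 0.1% DMSO in the comparison wells. Visual scoring at 10× took place at 24, 48 and 72 h on a quarter-point scale from 3 (normal) to 0 (dead), and a plate counted only if its DMSO wells averaged at least 2.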
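Throughout, for phenotypic severity score (0-4): visual microscopic scoring of shape, motility and density changes versus 0.5% DMSO solvent controls, one point per descriptor, degeneracy or death scored 4, mean of duplicate wells.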

Row | Compound | phenotypic severity score ([1]; 24 h) | phenotypic severity score ([1]; 48 h) | phenotypic severity score ([1]; 72 h) | drug effect ([2]; 24 h) | drug effect ([2]; 48 h) | drug effect ([2]; 72 h)
1 | COc1cccc2c(C)nc(N=C(N)N)nc12 | 0 | 0 | 0 | 0.182 | 0.2 | 0.127
2 | CC(Oc1cccc(Cl)c1)C(=O)Nc1ccc2oc(-c3ccncc3)nc2c1 (configuration not stated) | 1 | 0 | 0 | 0.318 | 0.45 | 0.564 (active)
3 | CCOC(=O)c1cc(-c2csc(Nc3c(C)cc(C)cc3C)n2)on1 | 1 | 1 | 0 | 0.182 | 0.3 | 0.291
4 | Cc1ccc(S(=O)(=O)N2CCN(C(=O)c3cc(-c4ccccc4)[nH]n3)CC2)cc1 | 2 (active) | 2 (active) | 1 | 0.455 | 0.75 (active) | 0.836 (active)
5 | CC(C)(C)C1CCC(CC2=C(O)C(=O)c3ccccc3C2=O)CC1 (configuration not stated) | 3 (active) | 2 (active) | 2 (active) | 0.2 | 0.189 | 0.278
6 | CC(C)(C)c1cnc(NC(=O)c2ccccc2O)s1 | 0 | 1 | 1 | 1 (active) | 1 (active) | 1 (active)
7 | Cc1ccc2cc(C3NC(=O)c4ccccc4N3)c(Cl)nc2c1 (configuration not stated) | 0 | 0 | 1 | 0.05 | 0.0811 | 0.111
8 | CCN(CC)S(=O)(=O)c1ccc(C(=O)Nc2cc(C)nn2-c2nc(C)c(C)c(=O)[nH]2)cc1 | 0 | 0 | 0 | 0.1 | < 0 | < 0
9 | Cc1cc(NC(=O)c2ccc(Oc3ccc(Cl)cc3O)o2)no1 | 0 | 0 | 0 | 0.1 | < 0 | 0.111
10 | CCOc1ccccc1C(=O)Nc1cccc(-c2nc3ncccn3c2C)c1 | 0 | 0 | 0 | 0.0811 | 0.389 | 0.625 (active)
11 | Cc1cc(Cl)ccc1NC(=O)CCc1ccc(S(=O)(=O)NCC(C)C)cc1 | 0 | 0 | 0 | 0.2 | 0.278 | 0.375
12 | CC(C)(C)CN1C(=O)C(c2ccccc2)(c2ccccc2)N=C1N | 0 | 0 | 0 | 0.1 | 0.135 | 0.273
13 | O=C(Nc1cccc(-c2ccc(NCCCN3CCCC3)nc2)c1)c1ccccc1 | 1 | 2 (active) | 4 (active) | 0.2 | 0.459 | 0.515 (active)
14 | COc1ccc(-c2cc(NC(=O)c3ccc(F)cc3Cl)ccc2OC)cc1 | 0 | 1 | 0 | 0.0909 | 0.25 | 0.236
15 | O=C(C1CCN(c2nnc(-n3cccc3)s2)CC1)N1CCC(Cc2ccccc2)CC1 | 1 | 1 | 0 | 0.0526 | 0.111 | < 0
16 | Cc1cc(Nc2ccc(C(F)(F)F)cc2)n2ccnc2n1 | 0 | 0 | 0 | 0.0909 | 0.15 | 0.158
17 | FC(F)(F)c1cnc(Sc2nnc(-c3ccncc3)o2)c(Cl)c1 | 0 | 1 | 2 (active) | 0.459 | 0.778 (active) | 0.938 (active)
18 | CCC(NC(=O)c1ccccc1NC(=O)c1ccc(C)cc1)C(=O)OC (configuration not stated) | 0 | 1 | 1 | 0.2 | 0.167 | 0.25
19 | O=C(Nc1ccccc1-c1nc2c(C(=O)O)cccc2o1)c1ccccc1 | 0 | 0 | 0 | 0.05 | 0.027 | 0.0303
20 | CCc1cc(=O)n(C)c(SC(C)C(=O)Nc2ccc(F)cc2)n1 (configuration not stated) | 0 | 0 | 1 | 0.135 | 0.111 | < 0

Row | Compound | phenotypic severity score ([1]; 24 h) | phenotypic severity score ([1]; 48 h) | phenotypic severity score ([1]; 72 h) | drug effect ([2]; 24 h) | drug effect ([2]; 48 h) | drug effect ([2]; 72 h)
21 | O=C(CCC1CCCCC1)Nc1cccc(-c2nnc(-c3ccco3)o2)c1 | 2 (active) | 4 (active) | 4 (active) | 0.182 | 0.2 | 0.167
22 | Cc1[nH]c2ccccc2c1C(c1cccs1)N1CCN(C)CC1 (configuration not stated) | 3 (active) | 4 (active) | 4 (active) | 1 (active) | 1 (active) | 1 (active)
23 | CNC(=O)c1nn(C)c2c1C(C)(C)Cc1cnc(Nc3ccc(N4CCN(C)CC4)cc3)nc1-2 | 3 (active) | 4 (active) | 4 (active) | 0.364 | 0.8 (active) | 0.891 (active)
24 | CCOc1ccc2cc(-c3nn(CC4CCN(C)CC4)c4ncnc(N)c34)ccc2c1 | 0 | 0 | 0 | 0.1 | 0.167 | 0.389
25 | CC[C@@H]([C@H](C)O)n1ncn(-c2ccc(N3CCN(c4ccc(OC[C@@H]5CO[C@@](Cn6cncn6)(c6ccc(F)cc6F)C5)cc4)CC3)cc2)c1=O | 3 (active) | 4 (active) | 4 (active) | 0.2 | 0.243 | 0.556 (active)
26 | COc1ccc(OC(C)C(=O)Nc2ccc(Cl)cc2C)cc1 (configuration not stated) | 0 | 0 | 0 | 0.182 | 0.35 | 0.345
27 | CC1COC2(CCN(c3nc(=O)c4cc(C(F)(F)F)cc([N+](=O)[O-])c4s3)CC2)O1 (configuration not stated) | 1 | 0 | 0 | 0.136 | 0.25 | 0.291
28 | COc1ccc(-c2nc(-c3cccc(NC(=O)Cc4ccc(F)cc4)c3)no2)cc1OC | 0 | 0 | 1 | 0.182 | 0.2 | 0.182
29 | COc1ccc(S(=O)(=O)Nc2ccc(CN3CCN(C(=O)c4cccc(C#N)c4)CC3)cc2)cc1 | 0 | 0 | 1 | 0.1 | 0.111 | 0.188
30 | CNC1C(OC2C(OC3C(O)C(O)C(NC(=N)N)C(O)C3NC(=N)N)OC(C)C2(O)C=O)OC(CO)C(O)C1O (configuration not stated) | 0 | 0 | 0 | 0.182 | 0.1 | 0.0727
31 | c1ccc(-c2nc(NC3CCCCC3)cc(C3CC3)n2)nc1 | 0 | 0 | 0 | < 0 | 0.0811 | 0.152
32 | CC(=O)Nc1ccc(-c2noc(CC3CCCN(Cc4cccc(F)c4C)C3)n2)cc1 (configuration not stated) | 0 | 0 | 0 | 0.1 | 0.0556 | 0.188
33 | Cc1cc2nc(NC(=O)C(C)(C)C)nc(Cl)c2n1Cc1ccc(Cl)cc1 | 0 | 0 | 0 | 0.136 | 0.4 | 0.345
34 | c1ccc(C[C@@H]2CN(c3nccc(Oc4ccc(-n5ccnc5)cc4)n3)CCN2)cc1 | 0 | 0 | 0 | 0.1 | 0.111 | 0.188
35 | COc1ccc(C2=NN(C3CCCCCC3)C(=O)C2(C)C)cc1OCc1ccccn1 |  |  |  | 0.273 | 0.4 | 0.4
36 | CN1CCN(S(=O)(=O)c2ccc(-c3ccc4c(Nc5ccc6nn[nH]c6c5)ccnc4c3)cc2)CC1 | 0 | 0 | 0 | 0.1 | 0.135 | 0.0909
37 | COc1cc(C(F)(F)F)nc2ccc(C)c(N)c12 | 0 | 0 | 0 | 0.136 | 0.05 | 0.0526
38 | N#Cc1ccc(-c2cnc(N)c(-c3ccc(C(N)=O)cc3)n2)cc1 | 2 (active) | 2 (active) | 4 (active) | 0.027 | 0.333 | 0.5 (active)
39 | COc1cc(NC(=O)Cc2nn(C)c(=O)c3ccccc23)ccc1Cl | 0 | 0 | 0 | 0.105 | 0.111 | 0.0625
40 | COc1cccc(CC(=O)N2CCC(n3c(C)nc4ccc(F)cc43)CC2)c1 | 1 | 1 | 1 | 0.1 | 0.405 | 0.394
